ADAM17 inh = inhibitors of human ADAM17; P78536; recombinant ADAM17, EDANS/DABCYL FRET peptide cleavage; inhibition, % at 6.95 µM; 370,000 tested, 0.83% active;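 active = inhibition above the mean of compounds lying between control limits plus 3 SD, set per campaign, cut at about 8.5% in these data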;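 also: 0% = DMSO-only wells as the low control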
NRP1-CendR mod = NRP-1/CendR interaction modulation | O14786 | FAM-RPARPAR peptide binding to NRP-1, fluorescence polarization | inhibition, % at 25 µM | 360,000 tested, 0.85% active;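 active = inhibition or corrected inhibition above about 18%, plus a signal ratio from 0.5 to 1.5, limit read from the data, passing the limit was not always enough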
Target sequence (O14786 whole entry, looked up): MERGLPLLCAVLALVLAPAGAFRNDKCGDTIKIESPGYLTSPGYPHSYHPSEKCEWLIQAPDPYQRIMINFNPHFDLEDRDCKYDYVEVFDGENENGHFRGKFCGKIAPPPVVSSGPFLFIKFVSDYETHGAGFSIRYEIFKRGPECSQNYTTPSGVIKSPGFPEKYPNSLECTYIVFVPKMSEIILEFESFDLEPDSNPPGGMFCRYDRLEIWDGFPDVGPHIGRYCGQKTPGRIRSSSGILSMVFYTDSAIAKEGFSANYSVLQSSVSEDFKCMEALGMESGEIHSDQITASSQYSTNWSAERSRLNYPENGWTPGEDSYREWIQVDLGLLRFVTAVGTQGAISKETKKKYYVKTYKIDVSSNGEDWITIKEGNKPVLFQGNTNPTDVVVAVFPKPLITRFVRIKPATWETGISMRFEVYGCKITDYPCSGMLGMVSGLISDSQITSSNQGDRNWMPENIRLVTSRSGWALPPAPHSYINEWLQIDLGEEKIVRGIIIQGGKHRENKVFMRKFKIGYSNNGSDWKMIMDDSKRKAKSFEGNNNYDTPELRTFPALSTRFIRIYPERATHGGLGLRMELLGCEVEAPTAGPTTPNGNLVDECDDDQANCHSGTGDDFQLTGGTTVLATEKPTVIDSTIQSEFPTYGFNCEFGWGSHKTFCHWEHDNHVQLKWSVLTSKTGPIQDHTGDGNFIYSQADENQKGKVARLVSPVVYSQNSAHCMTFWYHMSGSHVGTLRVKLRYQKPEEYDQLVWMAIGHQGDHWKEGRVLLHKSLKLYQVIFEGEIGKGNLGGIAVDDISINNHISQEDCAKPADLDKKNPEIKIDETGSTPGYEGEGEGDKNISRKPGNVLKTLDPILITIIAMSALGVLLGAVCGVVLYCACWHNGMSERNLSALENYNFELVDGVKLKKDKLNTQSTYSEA
ADAM10 inh = inhibits human ADAM10. inhibition, % at 7 µM. 370,000 tested, 0.62% active. recombinant ADAM10, EDANS/DABCYL FRET peptide cleavage, 3 h. O14672;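 active = inhibition above a per-campaign cutoff equal to the mean of compounds falling between control-based bounds plus 3 SD, cut at about 20% in these data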;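 also: 0% = DMSO wells while the 100% control is not disclosed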
A3A deaminase = human APOBEC3A DNA deaminase inhibition; P31941; recombinant A3A, FAM/TAMRA ssDNA deamination fluorescence; inhibition, % at 20 µM; 330,000 tested, 0.41% active;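 active = at least 40% inhibition at 20 µM here, with at most 30% in a related deaminase screen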;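 also: plate controls were A3A with DMSO for no effect and wells lacking A3A enzyme for full effect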
APOBEC3G inh = inhibitors of human APOBEC3G DNA deaminase; 330,000 tested, 0.28% active; recombinant A3G, ssDNA deamination FAM/TAMRA fluorescence; inhibition, % at 20 µM;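 active = inhibition of at least 40% at 20 µM, with no more than 30% in the related APOBEC3A deaminase screen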;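 also: plate controls were DMSO wells with A3G for no effect and wells lacking A3G enzyme for full effect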
The depositor's hits bear a star; i = inactive; · = no result given; ! = not active in a repeat. Only some compounds are listed: those with a hit (about 2.4% of all), similar ones and a draw of the others.

SMILES	ADAM17 inh	NRP1-CendR mod	ADAM10 inh	A3A deaminase	APOBEC3G inh
O=C(CCn1c(=O)sc2ccccc21)Nc1nccs1	-1.6	14.1	3.4	-0.2	1.3
CS(=O)(=O)N1CCN(c2ccccc2NC(=O)Cc2ccc(Cl)cc2)CC1	-5.1	27.8*	-5.2	-0.8	-5.0
CN(Cc1ccccc1)C(=O)c1cccc(NC(=O)Cc2ccc(NC(=O)C3CCCN(S(=O)(=O)c4cccc([N+](=O)[O-])c4)C3)cc2)c1 (stereo not given)	0.6	·	-1.5	·	·
O=C(Nc1cccc(Cl)c1)N(CCN1CCOCC1)Cc1cccc(Cl)c1	3.7	4.9	7.7	-0.1	0.3
OCCNc1ncnc2ccc(Br)cc12	-4.6	44.2*	-6.8	-0.8	-4.9
CCCCC1O[C@@H](C)[C@@H]2CN3CCc4c([nH]c5ccccc45)[C@@H]3C[C@@H]2N1C (stereo not given in full)	-18.8	·	-72.0	·	·
Cc1cc(N)c(C)c([N+](=O)[O-])c1C	-1.8	30.9*	1.1	0.3	1.4
O=C1C=CC(=Nc2ccc(F)cc2)O1	-2.0	-6.1	-3.3	·	·
O=C(Nc1cc(C(F)(F)F)ccc1N1CCCC1)C1CC(=O)N(Cc2ccccc2)C1 (stereo not given)	0.8	23.7*	3.6	·	·
c1ccc2[nH]c(CSc3nc4ccccc4s3)nc2c1	-13.6	-4.4	-49.4	1.3	-2.1
COc1cc(S(=O)(=O)Nc2ccc(C)cc2)ccc1N=Cc1c(C)[nH]n(-c2ccccc2)c1=O	5.1	-0.3	7.5	0.1	38.0
Cc1ccc(OCCC(=O)OCC(=O)c2c(N)n(CC(C)C)c(=O)n(C)c2=O)cc1	1.2	17.4*	-2.4	-4.4	-7.0
COc1ccc(CC(=O)Nc2ccc3c(c2)OCO3)cc1S(=O)(=O)N1CCOCC1	2.9	21.7*	9.2	-1.2	-1.6
CC(SC(=S)N1CCCC1)C(=O)O (stereo not given)	-3.4	35.6*	-4.7	-3.2	-2.0
CCN(CC)C(=O)CC[C@@H]1CC[C@]2(CCCN(C(=O)c3ccno3)C2)O1	-3.3	·	-4.3	·	·
CCN1C(=O)[C@@H]2[C@@H](c3ccc(-c4ccc(F)cc4)c(OC)c3)N3CCC[C@@]3(C(=O)OC)[C@@H]2C1=O	0.0	5.0	1.8	1.4	1.2
C[C@H]1COc2cc(Br)ccc2S(=O)(=O)N1Cc1cn(Cc2ccco2)nn1	-3.8	·	-7.4	·	·
COC(=O)C1=C(C)NC(C)=C(C(=O)OC)C1C(=O)OC(C)C(=O)c1ccccc1 (stereo not given)	-10.0	24.9*!	-48.1	-4.7	-7.5
COC(=O)C1=C(C)N(Cc2cccc(C(F)(F)F)c2)C(=NCC2CC2)NC1c1cccc(C(F)(F)F)c1 (stereo not given)	0.7	·	0.3	·	·
Cc1cc(NC(=O)CCC(=O)N(Cc2cccs2)C(C)(C)C(=O)NC2CCCCC2)no1	-0.8	19.6*	-17.5	-5.0	-6.2
CCOc1ccc(C(=O)Nc2nnc(SCC(=O)NCC3CCCO3)s2)cc1OCC (stereo not given)	1.6	20.7*	-2.1	3.2	-4.5
Cc1cc(N2CCNC[C@@H]2C)ccc1N1CCS(=O)(=O)CC1	-2.5	·	-6.8	·	·
O=C(Nc1ccc(NC(=O)C2CC2)nc1)c1cnccn1	-1.2	19.0*	-7.1	-0.4	-2.4
Cc1noc(C)c1C(=O)OCC(=O)NCc1ccccc1	-1.5	23.6*	-2.1	-1.2	-13.8
Cc1cc(C(C)(C)C)cc(C)c1Cn1c2[n+](c3ccc(C(F)(F)F)cc31)CCCCC2	-0.3	-0.4	8.6	58.7	31.1
SMILES	ADAM17 inh	NRP1-CendR mod	ADAM10 inh	A3A deaminase	APOBEC3G inh
CC1(C)CC(=O)N(CC(=O)N2CCN(c3ccc(F)cc3)CC2)c2ccccc2S1(=O)=O	0.3	·	-5.5	·	·
Oc1ccc(C[C@H]2CN([C@@H](Cc3ccc(O)cc3)CN3CCC[C@@H]3CN3C(=S)NC[C@@H]3Cc3ccccc3)C(=S)N2CCc2ccccc2)cc1	3.3	5.0	7.6	·	·
CC/C(=C1/C(=O)CC(C)(C)C(C(=O)OC)C1=O)N1CCCC1 (stereo not given)	-4.3	35.0*	-6.5	-1.9	-5.2
O=C(Nc1ccccc1C(F)(F)F)OC1CC2CC1[C@H]1CCCCN1C2 (stereo not given in full)	-7.6	·	-11.2	·	·
COc1cccc(-c2cc3onc(-c4ccccc4)c3c(=O)n2C)c1	-1.0	17.9*	9.9	-3.8	-12.0
CCn1c(=NC(=O)CSCC(=O)Nc2nccs2)sc2ccccc21	-3.1	31.7*	5.2	-6.6	-9.3
OCCC1CCCCN1CC(O)COCc1ccc(Cl)cc1 (stereo not given)	-0.1	21.2*	-4.7	2.2	-4.0
CC(C)(C)OC(=O)C[C@H]1C/C=C\C[C@H](CC(=O)N(CCO)Cc2ccccc2)C(=O)N[C@@H](Cc2ccccc2)COC1=O	-1.4	30.4*	-1.9	-3.9	0.6
COc1ccc(CNC(=O)N(C)C[C@@H]2OCc3ccccc3-c3c(n(C)c4ccccc34)C(=O)N([C@@H](C)CO)C[C@@H]2C)cc1	-1.7	·	-6.5	·	·
CCN(CC)C(=O)CSc1nnc(-c2ccc(C(C)(C)C)cc2)n1Cc1ccco1	1.6	·	-1.2	·	·
COCCCNC(=S)NC1CC2CCC(C1)N2Cc1ccccc1 (stereo not given)	0.8	48.0*	3.9	-3.2	-1.0
CC(Sc1ccc(S(=O)(=O)N2CCOCC2)cc1[N+](=O)[O-])C(=O)O (stereo not given)	2.5	-10.7	4.5	-1.8	-2.5
CCOc1ccccc1N1CCN(C(=O)c2cccc(-c3ccc(O)cc3)c2)CC1	3.7	4.7	4.3	-2.7	0.2
COC(=O)[C@]12C[C@H](CC(=O)N3CCCC3)C(=O)N(Cc3ccco3)C1=C[C@H](C(C)(C)C)O[C@@H]2C	-1.4	·	1.1	·	·
COC[C@@H](O)[C@H]1OCc2cc(OC)ccc2[C@@H]1/C=C/c1ccccc1	-0.9	·	-12.0	·	·
Cc1cccc(N2CCN(S(=O)(=O)c3ccc4c(c3)NC(=O)C(C)S4)CC2)c1C (stereo not given)	-2.5	-3.7	-3.4	-3.4	-5.2
O=C(COc1cc(Cl)c(Cl)cc1Cl)Nc1ccc([N+](=O)[O-])cc1Cl	0.0	24.3*	11.4	-0.2	-5.4
O=C(CCNS(=O)(=O)c1ccc(Br)cc1)NCCc1ccc(Cl)cc1	1.1	26.6*	7.8	-5.0	-7.6
Cn1c(=O)n(Cc2ccccc2)c(=O)c2c1nc1n2CCCN1Cc1ccccc1	1.3	6.6	-2.3	-3.3	-5.0
CCCCCOc1ccc(Br)cc1CSC(=N)N	-1.7	34.9*	-6.3	·	·
Cc1cccc(C)c1NC(=O)CSc1nnc(-c2ccoc2C)n1CCc1ccccc1	-2.3	21.0*	-1.7	-1.6	0.5
CN1C2=N[C@@H](c3ccc4ccccc4c3)CC(=O)N2/C(=C\c2ccccc2)[C@H]1c1ccccc1	-3.9	·	-10.5	·	·
FC(F)(F)c1cc(CNC2CCC23CCC(c2ccccc2)CC3)ccc1Cl (stereo not given)	-5.5	·	-6.9	·	·
COc1ccc(/C(C#N)=C/c2cccnc2)cc1	-132.7	19.1*	-306.3	-0.3	0.3
COc1ccc(C(=O)OCC(=O)N2CCN(S(=O)(=O)c3ccc(C)cc3)CC2)cc1[N+](=O)[O-]	-3.0	26.2*	-11.0	·	·
CCOC(=O)c1cnc(-n2nc(C)cc2C)nc1Nc1ccc(OC)cc1	1.5	30.3*	-3.0	0.4	-4.6
CCOc1ccc(CCN2C(=S)N([C@@H](Cc3ccccc3)CN3CCC[C@@H]3CN3C(=S)NC[C@@H]3Cc3ccc(O)cc3)C[C@@H]2CC(C)C)cc1	1.8	18.6*	14.9	·	·
